# From PubChem BioAssay AID504408 (Broad Institute, 2011)
# The whole screen tested about 300,000 compounds, of which about 5,200 (1.7%) were called active.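 Rule for the calls: active = mean replicate activation of at least 50% with a set share of replicates each reaching 50%; inconclusive = only one of those two conditions met; inactive = mean below 50% and too few replicates reaching it.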 The entries come from a sample that favours actives as a whole.
# Assay: HSF-1 activators, primary screen, NIH3T3-HGL cells, MG132 stress, luminescence, single point (AID 504408);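 note: 0% = median of the neutral control wells and 100% = twice that signal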
# Details: NIH3T3-HGL HSF-1 luciferase reporter, MG132, 8 h; at 9 µM; hits give high values; 100% = twice DMSO control signal
row,SMILES,activation
1,COc1ccc(N2CCN(C(=O)COC(=O)c3cccc(S(=O)(=O)Nc4ccccc4OC)c3)CC2)cc1,5.51% (inactive)
2,Cc1ccc(NC(=S)NC(=O)/C=C/c2ccc(Cl)cc2)cc1,8.91% (inactive)
3,CCCn1c(SCC(N)=O)nnc1C(C)C,1.36% (inactive)
4,COc1ccc(NC(=O)CN(C)C(=O)c2cc(-c3ccc(C)o3)nc3ccccc23)cc1,19.7% (inactive)
5,O=C(Nc1ccc(Cl)cn1)c1ccc2c(c1)OCCO2,9.46% (inactive)
6,COc1ccc2c(c1)CCc1c(C(=O)N3CCc4ccccc4C3)noc1-2,6.07% (inactive)
7,CCOC(=O)C1=C(CN2CCc3ccccc32)NC(=O)NC1c1ccc(Cl)cc1 (stereo not given),58.6% (active)
8,CCc1cc(C(N)=O)c(NC(=O)c2ccc(OC)cc2)s1,15.1% (inactive)
9,Cc1ccc(C(=O)C(C)OC(=O)Cc2n[nH]c(=O)c3ccccc23)cc1C (stereo not given),-0.0365% (inactive)
10,COCCn1c(SCC(=O)N2CCCCCC2)nc2c(c1=O)SCC2,2.01% (inactive)
11,Cc1cc(NC(=O)c2ccccc2C)no1,26.1% (inactive)
12,O=C1CC2(CCN(C(=O)COc3ccc(F)cc3)CC2)Oc2ccccc21,12% (inactive)
13,CCOC(=O)c1c(-c2ccc(C)cc2)csc1/N=C(\C)C1=C(O)c2ccccc2C1=O,9.57% (inactive)
14,Cc1nc2ccccc2c(=O)n1Cc1ccc([N+](=O)[O-])cc1,7.48% (inactive)
15,O=C1CC(c2ccccc2)CC(O)=C1C=NCCN1CCOCC1 (stereo not given),-5.8% (inactive)
16,CN(CC(=O)NNC(=O)CNC(=O)c1ccccc1Cl)S(=O)(=O)c1ccc(Cl)cc1,-6.99% (inactive)
17,CN(CC(=O)Nc1cccc(F)c1)C(=O)C1=COCCO1,3.81% (inactive)
18,CC(=O)N1CCN(C(=O)c2cc(-c3ccc(Cl)s3)nc3ccccc23)CC1,18.1% (inactive)
19,Cc1cc(=O)[nH]c(SCC(=O)N2c3ccccc3CC2C)n1 (stereo not given),-7.41% (inactive)
20,CCOc1ccc(S(=O)(=O)NCCSc2ccccc2)cc1,61.2% (active)

row,SMILES,activation
1,CN(CC(=O)Nc1cccc(F)c1)C(=O)C1CSC2(C)CCC(=O)N12 (stereo not given),1.13% (inactive)
2,CCOC(=O)c1cccc(NC(=O)CCOc2ccccc2)c1,9.76% (inactive)
3,C=CCOc1ccc(/C=C/C(=O)OCC(=O)NCC2CCCO2)cc1 (stereo not given),-21.7% (inactive)
4,CCCCCN1CC(O)=C(c2nc(-c3ccc(Cl)cc3)cs2)C1=N,-2.24% (inactive)
5,COc1ccc(NC(=O)CN(C)C(=O)Cc2coc3cc(C)c(C)cc23)cc1,-0.425% (inactive)
6,CCOC(=O)C1C(=O)NC(N2CCN(c3ccccc3)CC2)=NC1c1ccco1 (stereo not given),-4.78% (inactive)
7,COc1ccc(-c2cc(C(F)(F)F)nc(SCC(=O)Nc3ccc4c(c3)OCO4)n2)cc1OC,12.6% (inactive)
8,CCOC(=O)/C(C#N)=C/c1ccc(N2CCCCC2)cc1,54.1% (active)
9,O=C(CSc1nc2nccnc2c(=O)n1Cc1cccs1)Nc1ccccc1F,77.1% (active)
10,O=C1[C@H]2[C@@H](c3ccc(F)cc3)N3C(=O)N(c4ccc(C(F)(F)F)cc4)C(=O)[C@@]3(Cc3ccccc3)[C@H]2C(=O)N1C1CCCCC1,-4.57% (inactive)
11,COC(=O)[C@@]12CCCN1[C@H](c1ccc(-c3ccc(F)cc3)c(OC)c1)[C@H]1C(=O)N(C)C(=O)[C@H]12,42.9% (inactive)
12,CCC(C)NC(=O)C1c2ccccc2C(=O)N1Cc1ccccc1 (stereo not given),16.4% (inactive)
13,O=C(NCCN1CCCC(O)C1)c1cc(COc2c(F)cccc2F)on1 (stereo not given),-5.99% (inactive)
14,O=C(NCCCN1CCCC1=O)c1cccc(S(=O)(=O)NCc2ccccc2)c1,18.7% (inactive)
15,Cc1noc(C)c1CSCC(=O)Nc1ccc(Br)cc1Cl,1.94% (inactive)
16,O=C(c1ccncc1)N1CCN(c2ccc3ccccc3n2)CC1,-4.23% (inactive)
17,O=C(CSc1nc(=O)n2ccccc2n1)Nc1ccc2c(c1)OCCO2,-13.2% (inactive)
18,COc1cccc(C2Nc3cccc4cccc(c34)N2)c1,1.58% (inactive)
19,Cc1noc(C)c1COc1ccc2ccc(=O)oc2c1,0.156% (inactive)
20,Cc1ccc(N(Cc2ccc(C(=O)Nc3ccccc3C(=O)NCc3ccco3)cc2)S(C)(=O)=O)cc1C,87.4% (active)

row,SMILES,activation
1,COCCOC(=O)C1=C(C)N=c2s/c(=C\c3cccs3)c(=O)n2C1c1cccs1 (stereo not given),20% (inactive)
2,O=C(Nc1ncccc1O)c1ccc(C(=O)c2ccccc2)cc1,-2.58% (inactive)
3,COc1ccccc1NC(=O)CCCc1c[nH]c2ccccc12,-2.42% (inactive)
4,CCCCn1c(N)c(N(CC(C)C)C(=O)c2cccc(S(=O)(=O)N3CC(C)OC(C)C3)c2)c(=O)[nH]c1=O (stereo not given),-0.424% (inactive)
5,Cc1ccc(NC(=S)Nc2ncccc2C)c(C)c1,56.7% (active)
6,CC1=NNC(=O)C1Cc1c(Cl)cccc1Cl (stereo not given),8.87% (inactive)
7,O=C(NCCNc1ccccc1[N+](=O)[O-])c1ccccc1F,55.9% (active)
8,Cc1ccc(S(=O)(=O)NCCC(=O)NNC(=O)C2COc3ccccc3O2)cc1 (stereo not given),5.45% (inactive)
9,CC(C)NC(=S)N1CCN(C(c2ccccc2)c2ccccc2)CC1,13.7% (inactive)
10,S=C(c1ccc(-c2ccccc2)o1)N1CCCCC1,63.6% (active)
11,O=C(N/N=C/c1ccc([N+](=O)[O-])o1)c1cn(-c2ccccc2)nc1-c1ccc(F)cc1,3.06% (inactive)
12,O=C1/C(=C\c2ccc(O)cc2)CCC1CNc1ccc(Cl)cc1 (stereo not given),-5.88% (inactive)
13,O=C(Cc1c(O)c2ccccc2[nH]c1=O)NCc1ccccc1,55.5% (active)
14,Cc1ccc(S(=O)(=O)NCCSc2ccccc2)cc1[N+](=O)[O-],-0.244% (inactive)
15,Cc1cc(=O)oc2cc(NC(=O)C(C)Oc3ccccc3)ccc12 (stereo not given),-3.4% (inactive)
16,Cc1ccc(S(=O)(=O)N(C)c2ccc(OCC(=O)OCC(=O)N(CC#N)c3ccccc3)cc2)cc1,7.96% (inactive)
17,CCOC(=O)N1CCN(C(=O)c2ccc3c(c2)N(Cc2ccc(C)cc2)CCS3)CC1,9.82% (inactive)
18,O=C(NC1CCCCC1)c1ccc(-c2ccc(Cl)cc2)o1,67.1% (active)
19,Cc1cc(/C=N/Nc2ccc([N+](=O)[O-])cn2)c(C)n1-c1cccc(C(=O)O)c1,2.82% (inactive)
20,CC(=O)Nc1ccc(N2C(=O)C3C4CC(=O)C(c5ccccc54)C3C2=O)cc1 (stereo not given),63.1% (active)
